Measured values: PubChem BioAssay AID1578 (Sanford-Burnham Center for Chemical Genomics, 2009)
“And” between values parts separate entries of the source, which are not always exact repeats. Identical values can stand only once. The whole screen tested about 290,000 compounds, of which about 3,000 (1%) were called active. The list comes from a sample in which actives are over-represented; it also holds similar structures and randomly drawn compounds. A number with no mark means an inactive call. No stated cut-off is given here; in the data, active means inhibition mostly above about 36% (no sharp cut-off); inactive means mostly below about 34%.

Assay: inhibition of NOD1-driven NF-kB reporter – cell-based, luminescence, uHTS, primary screen (AID 1578);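 further: HEK-293T reporter cells stimulated with the NOD1 agonist gamma-tri-DAP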
Conditions: NOD1-driven NF-kB luciferase reporter cells, at 4 µM, hits give high values

Q: Which inhibition does the source give for `COc1cccc(C(=O)C2CN(C)CC2c2ccc(Cl)cc2)c1` (configuration not stated) here?
A: -33.4%

Q: For `Cc1c(P(=S)(c2ccccc2)c2ccccc2)[n+]2ccccc2n1C`, which inhibition is on record?
A: -18.7%

Q: For `O=C(Nc1ccncc1)c1cccn(Cc2ccccc2)c1=O`, which inhibition is on record?
A: 33.5% (active)

Q: Which inhibition does the source give for `Cn1cnnc1Sc1cc(N2CCNCC2)ccc1[N+](=O)[O-]` here?
A: -17.2%

Q: With `COc1ccc(C(=O)N/N=C/C23CC[C@@H](O)CC2(O)CC[C@@H]2[C@@H]3CCC3(C)C(C4=CC(=O)OC4)CCC23O)cc1` (some centres not stated) as the compound, how does the inhibition read?
A: 12.5%

Q: For `COc1cccc(Oc2coc3cc(OC(=O)N(C)C)ccc3c2=O)c1`, which inhibition is on record?
A: 6.2%

Q: Which inhibition does the source give for `OC(CN1CCC(c2c[nH]c3ccccc23)CC1)C(F)(F)F` (configuration not stated) here?
A: 1.1%

Q: With `CC12CC[C@H]3[C@@H](CCC4(O)C[C@H](O)CCC34/C=N/NC(=O)Cc3ccccc3)C1(O)CCC2C1=CC(=O)OC1` (some centres not stated) as the compound, how does the inhibition read?
A: -7%

Q: For `O=C1NC(=O)N(CCc2ccc(F)cc2)C(=O)/C1=C/c1cccs1`, which inhibition is on record?
A: 12.9%

Q: Which inhibition does the source give for `O=C(NCc1ccccc1)c1cccn(Cc2ccccc2)c1=O` here?
A: 2.3%

Q: With `CC(C)(C)C(=O)c1cn(CC(=O)NCc2ccco2)c2ccccc12` as the compound, how does the inhibition read?
A: -39.1%

Q: For `COc1ccc(CCC(=O)N2C[C@H]3C[C@@H](C2)c2cccc(=O)n2C3)cc1`, which inhibition is on record?
A: 53.1% (active)

Q: Which inhibition does the source give for `CC(=NCCCN1CCOCC1)c1c(O)n(-c2ccccc2C)c(=O)[nH]c1=O` here?
A: -51.5%

Q: For `Cc1cccnc1-n1c(-c2ccccc2)nc2ccccc2c1=O`, which inhibition is on record?
A: -2.5%

Q: With `COc1cc(C(=O)N/N=C/C23CC[C@@H](O)CC2(O)CC[C@@H]2[C@@H]3CCC3(C)C(C4=CC(=O)OC4)CCC23O)ccc1O` (some centres not stated) as the compound, how does the inhibition read?
A: -5.4%

Q: For `COC(=O)c1ccccc1NC(=O)N1C[C@@H]2C[C@@H](C1)c1cccc(=O)n1C2`, which inhibition is on record?
A: -15.8%

Q: Which inhibition does the source give for `Cc1ccc(Cn2nc(C)c(C=O)c2Cl)cc1` here?
A: -42.4%

Q: Which inhibition does the source give for `O=[N+]([O-])c1ccc(Nc2ccccc2)cc1` here?
A: 26.1%

Q: Which inhibition does the source give for `CC(C)[C@]12O[C@H]1[C@@H]1O[C@]13[C@]1(O[C@H]1C[C@H]1C4=C(CC[C@@]13C)C(=O)OC4)[C@@H]2O` here?
A: 107% (active)

Q: Which inhibition does the source give for `CN1CC(C(=O)c2ccc(Cl)cc2)C(c2ccccc2F)C1` (configuration not stated) here?
A: -15.7%

Q: With `COc1cc2c(cc1OC)-c1c(OC)c(OC)c(OC)c3ccnc(c13)C2=O` as the compound, how does the inhibition read?
A: 25.5%

Q: For `C[C@H]1O[C@@H](O[C@H]2[C@@H](O)C[C@H](O[C@H]3[C@@H](O)C[C@H](O[C@H]4CC[C@@]5(C)[C@H](CC[C@@H]6[C@@H]5CC[C@]5(C)[C@@H](C7=CC(=O)OC7)CC[C@]65O)C4)O[C@@H]3C)O[C@@H]2C)C[C@H](O)[C@@H]1O`, which inhibition is on record?
A: 105% (active)

Q: Which inhibition does the source give for `Cc1c(N=Nc2c(O)[nH]c(=S)[nH]c2=O)c(=O)n(-c2ccccc2)n1C` here?
A: 12.7%

Q: For `O=[N+]([O-])c1ccc(NC2CCCC2)c2ccncc12`, which inhibition is on record?
A: 40.7%

Q: For `Cc1ccc(-n2c(O)c(/C=N/N3CCCCCC3)c(=O)[nH]c2=O)cc1C`, which inhibition is on record?
A: 1.1%

Q: For `CC/C(=N\NC(=O)c1ccccc1)c1c(O)n(Cc2ccccc2)c(=O)[nH]c1=O`, which inhibition is on record?
A: 12.5%

Q: With `CNS(=O)(=O)c1ccc(N=Cc2c(O)n(-c3cccc(C)c3)c(=O)[nH]c2=O)cc1` as the compound, how does the inhibition read?
A: -26.7%

Q: For `COc1cccc(NP(=O)(Oc2ccccc2)Oc2ccccc2)c1`, which inhibition is on record?
A: -28.2%

Q: With `Cc1ccc(N2C(=O)NC(=O)/C(=C\C=C\c3ccco3)C2=O)cc1C` as the compound, how does the inhibition read?
A: 48.7%

Q: With `COc1ccc(S(=O)(=O)NC(CC(=O)N2CCC3(CC2)OCCO3)C(C)C)cc1` (configuration not stated) as the compound, how does the inhibition read?
A: -3.9%

Q: With `COc1cc(CC2C(=O)N(C)C(=O)N(C)C2=O)ccc1OCc1ccccc1` as the compound, how does the inhibition read?
A: -15.9%

Q: Which inhibition does the source give for `CCOc1ccc(C2(C#N)CC[N+](C)(C)CC2)cc1` here?
A: -0.5%

Q: For `CN(C)c1ccc(C(=O)N/N=C/C23CC[C@@H](O)CC2(O)CC[C@@H]2[C@@H]3CCC3(C)C(C4=CC(=O)OC4)CCC23O)cc1` (some centres not stated), which inhibition is on record?
A: 45% (active)

Q: For `C[C@H]1O[C@@H](OC2CC[C@]3(C=O)[C@H]4CC[C@]5(C)[C@@H](C6=CC(=O)OC6)CC[C@]5(O)[C@@H]4CC[C@]3(O)C2)CC2OC(C)(C)OC21` (some centres not stated), which inhibition is on record?
A: 89.2% (active)

Q: With `Cc1ccc(C)c(NP(=O)(Oc2ccccc2)Oc2ccccc2)c1` as the compound, how does the inhibition read?
A: 48.1% (active)

Q: Which inhibition does the source give for `O=C(C1CCCN(S(=O)(=O)c2cccc3nsnc23)C1)N1CCC2(CC1)OCCO2` (configuration not stated) here?
A: -9.3%

Q: For `COCc1cc(OC(=O)N(C)C)nc2c1c(C)nn2C`, which inhibition is on record?
A: -6.7%

Q: Which inhibition does the source give for `CN1CCC2(O)OCCCC2C1` (configuration not stated) here?
A: 4.3%

Q: For `O=C(NC1(C(F)(F)F)Oc2ccc(Cl)cc2O1)N1CCC2(CC1)OCCO2` (configuration not stated), which inhibition is on record?
A: 5%

Q: For `O=C(CCc1ccc(O)cc1)N1C[C@H]2C[C@@H](C1)c1cccc(=O)n1C2`, which inhibition is on record?
A: 9.1%

Q: Which inhibition does the source give for `CC1CCC[C@H](O)CCCCCc2cc(O)cc(O)c2C(=O)O1` (some centres not stated) here?
A: -20.3% and 0.8%

Q: With `O=C(Cn1nc(-c2ccc(Cl)cc2)ccc1=O)N1CCC2(CC1)OCCO2` as the compound, how does the inhibition read?
A: -21%

Q: With `COC(=O)C1=Nc2ccccc2/C1=C\c1c(O)n(-c2ccc(Br)cc2)c(=O)[nH]c1=O` as the compound, how does the inhibition read?
A: 56.2%

Q: For `CN(C)CC1Oc2ccccc2OC1(O)c1ccccc1` (configuration not stated), which inhibition is on record?
A: 56.4% (active)

Q: With `CC12CC[C@H]3[C@@H](CCC4(O)C[C@H](O)CCC34/C=N/NC(=O)c3ccc(O)cc3)C1(O)CCC2C1=CC(=O)OC1` (some centres not stated) as the compound, how does the inhibition read?
A: -7.5%

Q: For `Cc1ccc(CN(Cc2ccccc2)C(=S)NCC(=O)N2CCC3(CC2)OCCO3)o1`, which inhibition is on record?
A: -33.5%

Q: With `Cc1ccc2c(c1)C1CN(C)CCC1N2C(=S)Nc1cccnc1` (configuration not stated) as the compound, how does the inhibition read?
A: -34%

Q: With `C=C(CO)CC1CC(O)[C@]2(C)OC3CC4OC5C[C@]6(C)O[C@]7(C)CCC8OC9C[C@]%10(C)OC%11C(C)=CC(=O)OC%11CC%10OC9C[C@@H](C)C8OC7CC6O[C@]5(C)C/C=C\C4OC3CC2O1` (some centres not stated) as the compound, how does the inhibition read?
A: -6.2%

Q: With `COc1ccccc1NC(=O)N1C[C@@H]2C[C@@H](C1)c1cccc(=O)n1C2` as the compound, how does the inhibition read?
A: -34.3%

Q: Which inhibition does the source give for `Cc1cccc(N2C(=O)NC(=O)C3(Cc4cc(C)ccc4N(C)C3)C2=O)c1` (configuration not stated) here?
A: 11%

Q: For `COc1ccccc1[As](=O)(O)CC(O)COc1ccc(Cl)cc1Cl` (configuration not stated), which inhibition is on record?
A: -11%

Q: With `Cc1ccc2c(c1)CCCN2N=O` as the compound, how does the inhibition read?
A: -27.4%

Q: With `Cc1ccc(-c2nc3ccccc3c(=O)n2-c2ccncc2)cc1` as the compound, how does the inhibition read?
A: -34.6%

Q: Which inhibition does the source give for `C/C(=N\N1CCCCCC1)c1c(O)n(C)c(=O)n(C)c1=O` here?
A: -4.6%

Q: Which inhibition does the source give for `COc1cc2c(cc1OC)-c1c3c(cc4c1[C@@H](C2)N(C)CC4)OCO3` here?
A: -23.9%

Q: For `CCCCCn1c(=O)c(C(=O)Nc2ccccn2)c(O)c2ccccc21`, which inhibition is on record?
A: -4.7%

Q: Which inhibition does the source give for `O=c1cccc2n1CC1CC2CN(Cc2cccc(Cl)c2Cl)C1` (configuration not stated) here?
A: 63.8% (active)

Q: For `C[C@H]1CCC[C@H](O)CCCCCc2cc(O)cc(O)c2C(=O)O1`, which inhibition is on record?
A: 71.9% (active)

Q: For `CCCC(C)n1[nH]c(=O)c2c1NC(=O)CSC2c1ccccc1` (configuration not stated), which inhibition is on record?
A: -4.2%

Q: Which inhibition does the source give for `O=[N+]([O-])c1ccc(NC2CCN(Cc3ccccc3)CC2)c2ccncc12` here?
A: -6.9%

Q: For `C=C(CC1CC(O)[C@]2(C)OC3CC4OC5C[C@]6(C)O[C@]7(C)CCC8OC9C[C@]%10(C)OC%11C(C)=CC(=O)OC%11CC%10OC9C[C@@H](C)C8OC7CC6O[C@]5(C)C/C=C\C4OC3CC2O1)C(=O)O` (some centres not stated), which inhibition is on record?
A: -18.2%

Q: With `O=C(c1ccco1)c1cn(Cc2ccccc2Cl)c2ccccc12` as the compound, how does the inhibition read?
A: 19.5%

Q: For `Clc1cccc(Cl)c1C1N2CCCN12` (configuration not stated), which inhibition is on record?
A: 8.1%

Q: With `O=C1NC(=O)N(CCc2ccc(F)cc2)C(=O)/C1=C/c1ccco1` as the compound, how does the inhibition read?
A: 10.2%

Q: With `Cn1c(O)c(C=Nc2ccccc2-c2ccccc2)c(=O)n(C)c1=O` as the compound, how does the inhibition read?
A: -12.2%

Q: Which inhibition does the source give for `O=c1[nH]c(=O)n(-c2ccccc2)c(O)c1/C=C1/C(c2ccccc2)=Nc2ccccc21` here?
A: 81.6% (active)

Q: With `COc1ccc(Cl)cc1C(=O)C1CCCN(Cc2cnc(C)s2)C1` (configuration not stated) as the compound, how does the inhibition read?
A: -27.2%

Q: Which inhibition does the source give for `O=c1[nH]c(=S)n(C2CC2)c(O)c1C=NCC1CCCO1` (configuration not stated) here?
A: -13.4%

Q: Which inhibition does the source give for `CN1CCN(/N=C/c2c[nH]c3ccccc23)CC1` here?
A: -2.1%

Q: For `CC(C)c1oc(=O)cc2c1[C@@H](O)[C@H]1OC(=O)[C@@]3(C)CC[C@@H](O)[C@@]2(C)C13` (some centres not stated), which inhibition is on record?
A: -5.4%

Q: Which inhibition does the source give for `COc1cc2c(cc1OC)[C@@H]1C(=O)c3ccc4c(c3O[C@@H]1CO2)C[C@H](C(C)C)O4` here?
A: 58.9% (active)

Q: Which inhibition does the source give for `CC(C)=CCc1c(O)cc2c(c1O)C(=O)CC(c1ccc(O)cc1)O2` (configuration not stated) here?
A: 5.8%

Q: With `Cc1c(N)c(C)c([N+](=O)[O-])c(C)c1[N+](=O)[O-]` as the compound, how does the inhibition read?
A: 69.5% (active)

Q: With `Cc1cccnc1-n1c(-c2ccco2)nc2ccccc2c1=O` as the compound, how does the inhibition read?
A: -8.5%

Q: With `O=c1cccc2n1CC1CC2CN(Cc2c(Cl)cccc2Cl)C1` (configuration not stated) as the compound, how does the inhibition read?
A: 14%

Q: For `CCOc1ccc(-n2c(O)c(N=Nc3ccc([N+](=O)[O-])cc3)c(=O)[nH]c2=O)cc1`, which inhibition is on record?
A: -17.8%

Q: For `c1ccc(-c2nc(N3CCOCC3)s[n+]2-c2ccccc2)cc1`, which inhibition is on record?
A: -49.7%
